Measured values taken from PubChem BioAssay (EPA / NIEHS).
Inconclusive results are not listed. Active and inactive are the calls of the source. The calls were made as follows, unless noted: active = hit-call score of the fitted dose curve at least 0.9, where 1 is the maximum; inactive = score below 0.9.

Experiments:
[1] = molecular target: human RAR-related Orphan Receptor gamma (RORg), RORC (gene 6097) (UniProt P51449); assay: ATG_RORg_TRANS: Attagene TRANS-FACTORIAL HepG2 Assay for human RAR-related Orphan Receptor gamma (RORg) (AID 2283011; active = hit-call score of the fitted dose curve at least 0.9, where 1 is the maximum)
Sequence of human RAR-related Orphan Receptor gamma (RORg), RORC (gene 6097) (P51449 whole entry, looked up, the tested form may be a part): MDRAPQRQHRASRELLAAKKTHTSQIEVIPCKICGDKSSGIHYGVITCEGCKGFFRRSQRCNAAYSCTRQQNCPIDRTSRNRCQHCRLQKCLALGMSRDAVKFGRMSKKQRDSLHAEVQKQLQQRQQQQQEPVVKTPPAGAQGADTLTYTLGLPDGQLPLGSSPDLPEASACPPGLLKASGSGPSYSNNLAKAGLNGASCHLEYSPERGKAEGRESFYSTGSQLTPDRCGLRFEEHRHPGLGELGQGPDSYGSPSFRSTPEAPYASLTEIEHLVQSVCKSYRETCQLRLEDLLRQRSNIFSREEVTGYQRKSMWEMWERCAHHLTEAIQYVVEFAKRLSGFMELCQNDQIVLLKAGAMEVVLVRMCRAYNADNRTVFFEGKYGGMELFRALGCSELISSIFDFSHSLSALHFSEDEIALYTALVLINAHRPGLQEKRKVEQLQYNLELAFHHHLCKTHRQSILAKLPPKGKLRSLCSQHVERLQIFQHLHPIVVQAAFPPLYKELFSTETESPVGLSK
In short: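 Transient MRTU transfection of HepG2 (TRANS format, exogenous NR-Gal4 chimera). 24 h dosing. Total RNA → oligo(dT) RT → PCR → 6-FAM labelling → HpaI cut → CE. Gain vs DMSO.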

[2] = read-out: E-selectin (Homo sapiens) (UniProt P16581); assay: BSK_3C_Eselectin: BioMAP Diversity Plus: 3C Assay for Eselectin Biomarker Activity (AID 2283015); conditions: primary human endothelial cells (HUVEC); actives raise or lower the signal
In short: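 HUVEC, 3C stimulation; compound exposure 24 h; E-selectin by ELISA; gain- or loss-of-signal fitted bidirectionally vs DMSO baseline.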

[3] = read-out: Interleukin-1 alpha (IL1a), IL1A (gene 3552); assay: BSK_BE3C_IL1a: BioMAP Diversity Plus: BE3C Assay for Interleukin-1 alpha (IL1a) Biomarker Activity (AID 2283016); conditions: primary human bronchial epithelial cells; actives raise or lower the signal
In short: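 Measured in human lung primary bronchial epithelial cells: IL-1a by ELISA at 24 h after dosing, with bidirectional fitting against DMSO.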

[4] = read-out: Monocyte Chemoattractant Protein-1 (MCP1), CCL2 (gene 6347); assay: BSK_4H_MCP1: BioMAP Diversity Plus: 4H Assay for Monocyte Chemoattractant Protein-1 (MCP1) Biomarker Activity (AID 2283018); conditions: primary human endothelial cells (HUVEC); actives raise or lower the signal
In short: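 Primary human umbilical vein endothelium is exposed to chemical for 24 h before MCP-1 is assayed by ELISA. Concentration-response fitted bidirectionally relative to DMSO.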

[5] = read-out: Human Leukocyte Antigen - DR isotype (HLADR), HLA-DRA (gene 3122); assay: BSK_3C_HLADR: BioMAP Diversity Plus: 3C Assay for Human Leukocyte Antigen - DR isotype (HLADR) Biomarker Activity (AID 2283019); conditions: primary human endothelial cells (HUVEC); actives raise or lower the signal
In short: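 HUVEC, 3C stimulation, 24 h post-dose; HLA-DR by ELISA; bidirectional curve fit vs DMSO baseline; gain or loss of signal scored.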

[6] = read-out: Interleukin-8 (IL8), CXCL8 (gene 3576); assay: BSK_3C_IL8: BioMAP Diversity Plus: 3C Assay for Interleukin-8 (IL8) Biomarker Activity (AID 2283020); conditions: primary human endothelial cells (HUVEC); actives raise or lower the signal
In short: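 Using DMSO-treated wells as the baseline, bidirectional curve fitting was applied to ELISA-measured IL-8 from human umbilical vein endothelial cultures sampled 24 h after compound addition.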

[7] = read-out: Monokine induced gamma interferon (MIG), CXCL9 (gene 4283); assay: BSK_3C_MIG: BioMAP Diversity Plus: 3C Assay for Monokine induced gamma interferon (MIG) Biomarker Activity (AID 2283021); conditions: primary human endothelial cells (HUVEC); actives raise or lower the signal;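 as to AC50: MIG protein level measured by immunoassay in the treated endothelial cultures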
In short: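 ELISA-measured MIG in dosed HUVEC 3C cultures at 24 h, analysed by bidirectional fitting with DMSO defining baseline activity.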

[8] = BSK_3C_SRB: Viability Assessment in the BioMAP Diversity Plus: 3C Assay (AID 2283023); conditions: primary human endothelial cells (HUVEC);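 also: cells read 24 h after compound dosing; fitted both ways against DMSO so a hit may be signal rise or drop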
In short: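 HUVEC, 24 h post-dose; 10% TCA fix, 0.1% SRB stain, A560 nm. Bidirectional curve fit vs DMSO negative control.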

[9] = read-out: Matrix Metallopeptidase 1 (MMP1), MMP1 (gene 4312); assay: BSK_BE3C_MMP1: BioMAP Diversity Plus: BE3C Assay for Matrix Metallopeptidase 1 (MMP1) Biomarker Activity (AID 2283024); conditions: primary human bronchial epithelial cells; actives raise or lower the signal
In short: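 In this multiplexed primary-cell system, human bronchial epithelium received chemicals for 24 h before an ELISA for MMP1. Values reflect bidirectional fits normalised to the DMSO baseline.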

[10] = BSK_3C_Vis: BioMAP Diversity Plus: 3C Assay for Morphology Visualization (AID 2283025); conditions: primary human endothelial cells (HUVEC);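 also: fitted both ways so gain or loss versus DMSO counts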;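 as to AC50: light microscopy image of cell morphology used as background control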
In short: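 Light-microscopy morphology readout, 24 h exposure, human primary umbilical vein endothelium; analysed relative to DMSO with bidirectional fitting.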

[11] = read-out: Pselectin, SELP (gene 6403); assay: BSK_4H_Pselectin: BioMAP Diversity Plus: 4H Assay for Pselectin Biomarker Activity (AID 2283026); conditions: primary human endothelial cells (HUVEC); actives raise or lower the signal
In short: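 Bidirectional fits against DMSO gave the endpoint. Cells: primary human umbilical vein endothelium, chemical-treated for 24 h before ELISA detection of P-selectin.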

[12] = BSK_4H_SRB: Viability Assessment in the BioMAP Diversity Plus: 4H Assay (AID 2283027); conditions: primary human endothelial cells (HUVEC);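 also: cells exposed to compound for 24 h before staining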;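 as to AC50: curves fitted both ways versus DMSO so AC50 may be loss or gain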
In short: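 Cytotoxicity readout: sulforhodamine B (0.1%) staining of total protein after 10% TCA fixation, measured at 560 nm in human umbilical vein endothelium at 24 h. DMSO set the baseline; fitting was bidirectional.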

[13] = BSK_BE3C_SRB: Viability Assessment in the BioMAP Diversity Plus: BE3C Assay (AID 2283028); conditions: primary human bronchial epithelial cells;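 as to AC50: fitted both ways so AC50 may mark signal gain or loss versus DMSO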
In short: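 Primary human bronchial epithelium; chemical dosing, 24 h; 10% TCA fix, 0.1% SRB stain, A560; bidirectional fit vs DMSO baseline.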

[14] = read-out: Thrombomodulin, THBD (gene 7056); assay: BSK_3C_Thrombomodulin: BioMAP Diversity Plus: 3C Assay for Thrombomodulin Biomarker Activity (AID 2283029); conditions: primary human endothelial cells (HUVEC); actives raise or lower the signal
In short: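 In a multiplexed primary-cell system, human umbilical vein endothelium received chemical and was assayed 24 h later for thrombomodulin by ELISA. Parallel cultures were SRB-stained (0.1% SRB after 10% TCA fixation, read at 560 nm) to flag cytotoxicity.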

[15] = molecular target: Retinoic acid receptor RXR-alpha (Homo sapiens) (UniProt P19793); assay: ATG_RXRa_TRANS: Attagene TRANS-FACTORIAL HepG2 Assay for human Retinoid X Receptor alpha (RXRa) (AID 2283012; active = hit-call score of the fitted dose curve at least 0.9, where 1 is the maximum)
Sequence of Retinoic acid receptor RXR-alpha (Homo sapiens) (P19793 whole entry, looked up, the tested form may be a part): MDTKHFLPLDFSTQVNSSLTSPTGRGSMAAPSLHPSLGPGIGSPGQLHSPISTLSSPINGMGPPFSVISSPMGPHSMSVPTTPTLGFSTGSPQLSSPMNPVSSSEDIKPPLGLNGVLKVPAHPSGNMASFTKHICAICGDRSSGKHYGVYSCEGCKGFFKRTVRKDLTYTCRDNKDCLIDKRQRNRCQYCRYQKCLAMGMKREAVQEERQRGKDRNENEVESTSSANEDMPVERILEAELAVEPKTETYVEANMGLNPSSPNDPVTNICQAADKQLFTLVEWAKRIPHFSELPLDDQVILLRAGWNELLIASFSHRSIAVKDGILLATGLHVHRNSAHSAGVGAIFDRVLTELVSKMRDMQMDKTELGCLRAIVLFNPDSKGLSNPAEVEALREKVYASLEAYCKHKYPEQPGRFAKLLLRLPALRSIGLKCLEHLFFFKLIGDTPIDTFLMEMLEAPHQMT
In short: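 Chimeric NR-GAL4 trans-activation in HepG2, 24 h treatment; reporter transcripts quantified by fluorescence on capillary electrophoresis, analysed for upward change from DMSO.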

[16] = molecular target: human Thyroid Receptor alpha (THRa1), THRA (gene 7067) (UniProt P10827); assay: ATG_THRa1_TRANS: Attagene TRANS-FACTORIAL HepG2 Assay for human Thyroid Receptor alpha (THRa1) (AID 2283014; active = hit-call score of the fitted dose curve at least 0.9, where 1 is the maximum)
Sequence of human Thyroid Receptor alpha (THRa1), THRA (gene 7067) (P10827 whole entry, looked up, the tested form may be a part): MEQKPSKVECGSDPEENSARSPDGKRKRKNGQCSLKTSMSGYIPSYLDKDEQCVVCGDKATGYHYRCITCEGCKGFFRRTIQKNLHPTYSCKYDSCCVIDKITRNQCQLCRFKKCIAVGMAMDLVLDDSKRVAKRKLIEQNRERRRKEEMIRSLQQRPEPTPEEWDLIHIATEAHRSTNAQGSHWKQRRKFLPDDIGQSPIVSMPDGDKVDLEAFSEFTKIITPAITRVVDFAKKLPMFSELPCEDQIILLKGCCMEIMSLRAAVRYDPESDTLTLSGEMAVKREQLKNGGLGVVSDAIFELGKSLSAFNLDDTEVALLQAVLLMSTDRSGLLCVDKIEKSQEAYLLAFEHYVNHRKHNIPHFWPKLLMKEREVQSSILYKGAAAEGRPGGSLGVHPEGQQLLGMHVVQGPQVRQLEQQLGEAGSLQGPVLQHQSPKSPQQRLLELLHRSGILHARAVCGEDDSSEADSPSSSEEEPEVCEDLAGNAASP
In short: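 Transient HepG2 transfection, NR-Gal4 chimera driving GAL4-UAS reporters; 24 h compound exposure; total RNA, oligo(dT) RT, PCR, fluorescent primer extension, capillary electrophoresis. Upward direction vs DMSO control.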

[17] = read-out: Monocyte Chemoattractant Protein-1 (MCP1), CCL2 (gene 6347); assay: BSK_3C_MCP1: BioMAP Diversity Plus: 3C Assay for Monocyte Chemoattractant Protein-1 (MCP1) Biomarker Activity (AID 2283017); conditions: primary human endothelial cells (HUVEC); actives raise or lower the signal
In short: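 HUVEC, 3C system; 24 h chemical exposure; MCP-1 by ELISA; bidirectional curve fit vs DMSO baseline.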

[18] = molecular target: human Vitamin D Receptor (VDR), VDR (gene 7421) (UniProt P11473); assay: ATG_VDR_TRANS: Attagene TRANS-FACTORIAL HepG2 Assay for human Vitamin D Receptor (VDR) (AID 2283022; active = hit-call score of the fitted dose curve at least 0.9, where 1 is the maximum)
Sequence of human Vitamin D Receptor (VDR), VDR (gene 7421) (P11473 whole entry, looked up, the tested form may be a part): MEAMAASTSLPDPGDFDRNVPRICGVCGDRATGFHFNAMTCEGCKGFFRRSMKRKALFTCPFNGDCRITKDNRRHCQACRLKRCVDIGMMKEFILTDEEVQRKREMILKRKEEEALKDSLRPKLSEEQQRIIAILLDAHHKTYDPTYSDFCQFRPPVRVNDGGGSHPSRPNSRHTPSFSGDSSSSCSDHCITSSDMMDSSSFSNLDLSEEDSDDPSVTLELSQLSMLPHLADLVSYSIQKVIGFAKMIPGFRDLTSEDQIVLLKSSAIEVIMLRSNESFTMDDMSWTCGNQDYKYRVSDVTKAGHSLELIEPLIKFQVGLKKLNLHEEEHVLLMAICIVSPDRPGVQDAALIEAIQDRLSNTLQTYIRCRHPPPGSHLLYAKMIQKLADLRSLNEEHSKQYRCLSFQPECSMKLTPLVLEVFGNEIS
In short: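 RT-PCR/capillary electrophoresis read-out of reporter mRNA induction in transiently transfected HepG2; 24 h dosing; chimeric NR-Gal4 (TRANS format); gain-of-signal fit against DMSO baseline.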

Measured: AC50

Sequence of E-selectin (Homo sapiens) (P16581 whole entry, looked up): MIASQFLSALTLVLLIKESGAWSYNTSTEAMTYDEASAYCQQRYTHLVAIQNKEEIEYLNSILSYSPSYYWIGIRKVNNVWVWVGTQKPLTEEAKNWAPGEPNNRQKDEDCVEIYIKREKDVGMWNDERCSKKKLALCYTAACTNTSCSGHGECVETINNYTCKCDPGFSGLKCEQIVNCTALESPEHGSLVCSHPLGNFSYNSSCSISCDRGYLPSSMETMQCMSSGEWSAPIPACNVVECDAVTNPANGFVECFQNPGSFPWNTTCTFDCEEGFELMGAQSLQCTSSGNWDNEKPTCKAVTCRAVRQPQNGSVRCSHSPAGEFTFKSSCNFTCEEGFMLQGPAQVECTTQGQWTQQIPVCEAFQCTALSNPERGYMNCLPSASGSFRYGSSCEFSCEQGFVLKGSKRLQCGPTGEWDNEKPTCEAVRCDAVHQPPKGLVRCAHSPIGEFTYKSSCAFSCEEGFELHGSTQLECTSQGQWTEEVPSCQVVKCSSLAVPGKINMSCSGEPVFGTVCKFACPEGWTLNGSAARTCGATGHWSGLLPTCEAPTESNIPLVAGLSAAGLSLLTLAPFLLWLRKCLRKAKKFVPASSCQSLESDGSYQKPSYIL

CNC(=O)Oc1ccccc1OC(C)C
active: [3] 5.51 µM
not listed: [15] | [16] | [17] | [18]
inactive: all other assays above

CCCN(CCOc1c(Cl)cc(Cl)cc1Cl)C(=O)n1ccnc1
active: [3] 22.1 µM | [4] 20 µM | [5] 37 µM | [8] 32 µM | [11] 33.8 µM | [12] 29.8 µM | [13] 28.9 µM | [14] 12 µM
inactive: [1] | [15] | [16] | [2] | [6] | [7] | [10]

CCCN(CCC)c1c([N+](=O)[O-])cc(C(F)(F)F)cc1[N+](=O)[O-]
active: [4] 24.7 µM | [8] 24.8 µM | [10] 13.7 µM | [11] 36.5 µM
not listed: [1] | [9] | [15] | [16] | [18]
inactive: all other assays above

COP(=S)(OC)Oc1ccc([N+](=O)[O-])cc1
inactive: [3] | [4] | [7] | [18] | [11] | [13] | [14]
active: [2] 8.4 µM | [5] 17.4 µM | [6] 2.36 µM | [8] 23 µM | [10] 14.4 µM | [12] 5.97 µM

CC(C)N(C(=O)COc1nnc(C(F)(F)F)s1)c1ccc(F)cc1
active: [4] 22.4 µM | [11] 11.1 µM
not listed: [1] | [9] | [16] | [17] | [18]
inactive: all other assays above

Cc1[nH]c(=O)n(C(C)(C)C)c(=O)c1Cl
active: [5] 13.2 µM
not listed: [9] | [15] | [17] | [18]
inactive: all other assays above

CC1(c2ccc(Oc3ccccc3)cc2)OC(=O)N(Nc2ccccc2)C1=O (stereo not given)
inactive: [15] | [16] | [3] | [14]
active: [2] 30.9 µM | [4] 16.3 µM | [5] 24 µM | [6] 24 µM | [7] 32.3 µM | [8] 28.5 µM | [10] 16.3 µM | [11] 31.7 µM | [12] 20 µM | [13] 27.5 µM

[2H]C1([2H])[n+]2ccccc2-c2cccc[n+]2C1([2H])[2H]
active: [13] 13.3 µM
not listed: [9] | [15] | [16] | [17]
inactive: all other assays above
